# NPSR antag – blocks cAMP signaling of the human neuropeptide S receptor | hit rate 1% among 220,000 | AID 1461 | Potency, µM (doses to about 38.3 µM), for the others: at the top dose activity change, negative = inhibition, hits mostly inhibitors | CHO-NPSR cells, cAMP TR-FRET, antagonist mode | Q6W5P4; further: on the % scale 0 is the no-effect control and ±100 the full control effect; nearly all actives have a fitted effect of over 50% in size
# Target sequence (Q6W5P4 whole entry, looked up): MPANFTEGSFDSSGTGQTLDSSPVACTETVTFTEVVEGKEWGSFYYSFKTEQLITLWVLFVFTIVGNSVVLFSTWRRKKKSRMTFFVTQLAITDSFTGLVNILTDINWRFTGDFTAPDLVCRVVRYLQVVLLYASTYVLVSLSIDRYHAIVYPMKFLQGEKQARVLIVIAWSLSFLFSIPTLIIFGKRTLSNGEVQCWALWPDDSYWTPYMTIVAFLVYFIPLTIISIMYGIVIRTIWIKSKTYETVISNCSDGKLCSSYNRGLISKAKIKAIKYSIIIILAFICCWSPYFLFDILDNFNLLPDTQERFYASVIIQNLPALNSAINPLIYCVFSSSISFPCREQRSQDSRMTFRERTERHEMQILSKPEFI
# IMPase Li cell – IMPase inhibition in cells with lithium potentiation. CHO-M1 cells, IP1 TR-FRET (IP-One), carbachol + lithium. Potency, µM (titrated, usually from 59.4 µM), inactives show at the top dose activity, negative = IMPase inhibition, actives largely listed as inhibitors. hit rate 0.35% among 210,000. AID 1457;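 further: IP1 builds up when IMPase is blocked and the TR-FRET signal falls; plate controls were basal vehicle for no effect and high inhibitor control for full effect; nearly all actives have a fitted effect of over 50% in size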
#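 Readout is a homogeneous TR-FRET IP1 immunoassay (Ex 320, Em 665 and 620), where raised cytosolic IP1 lowers signal. Cells were CHO-M1 treated 30 min at 37C with test compounds plus a little lithium; AC50 values came from Hill-equation fitting.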
# KDM4E inh – blocks human JMJD2E demethylase activity; hit rate 1.6% among 230,000; JMJD2E catalytic domain, FDH-coupled NADH fluorescence (FDH is formaldehyde dehydrogenase); AID 2147; Potency, µM (doses to about 57.1 µM), without a hit: at the top dose activity change, negative = inhibition, most hits filed as inhibitors; active means well fitted inhibition curve with a large enough effect, not every such curve was filed as active; inconclusive means small, poorly fitted or top-dose-only effect, or another doubt; inactive means no such curve, though single readings can be large or run the other way;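 further: 0% = wells with enzyme and -100% = buffer wells without enzyme; nearly all actives have a fitted effect of over 50% in size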
# Target sequence (B2RXH2 1-337 limits assumed): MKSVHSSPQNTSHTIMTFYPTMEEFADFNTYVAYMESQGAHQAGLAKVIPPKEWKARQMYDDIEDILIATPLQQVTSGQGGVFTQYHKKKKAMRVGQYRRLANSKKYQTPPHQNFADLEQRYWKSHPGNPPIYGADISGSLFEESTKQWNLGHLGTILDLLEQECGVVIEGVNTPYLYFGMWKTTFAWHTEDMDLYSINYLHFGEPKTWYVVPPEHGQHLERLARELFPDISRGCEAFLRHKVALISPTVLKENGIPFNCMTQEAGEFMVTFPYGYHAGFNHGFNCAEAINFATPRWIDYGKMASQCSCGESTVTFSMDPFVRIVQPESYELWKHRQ
# Epigenetic reg – regulators of epigenetic silencing causing reporter derepression in mouse cells. AID 1865. murine LDR cells, GFP reporter derepression, 30 h. hit rate 0.2% among 280,000. Potency, µM (series often up to 53.9 µM), without a hit: at the highest dose GFP activation, usual class: activators; further: % of control where 0% means no effect; nearly all actives have a fitted effect of over 60% in size
#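 Murine LDR cells carrying a silenced, genomically integrated CMV-driven GFP reporter were exposed to compound for 30 hours at 37 C. After PBS washes, GFP-positive cells (20–120 um objects) were counted by laser-scanning microplate cytometry.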
# Sfp inh – blocks B. subtilis Sfp PPTase activity; Q9F4F7; Biochemical Sfp PPTase activity, qHTS; Potency, µM, without a hit: largest response in the series, negative = inhibition, usual class: inhibitors; hit rate 3.5% among 310,000; AID 1490;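 further: the enzyme is Sfp with the accession as filed and its product quenches rhodamine fluorescence; 0% = enzyme reaction without inhibitor and -100% = no enzyme wells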
#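 Fluorescence-quenching assay: 15 nM Sfp-PPTase preincubated 15 min at room temperature with compound, then 5 uM rhodamine-CoA and 12.5 uM BHQ-2-labelled YbbR peptide added. Fluorescence (ex 525/em 598 nm) read at start and after 30 min; difference gives rate.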
# GCN5L2 inh – GCN5L2 (KAT2A) acetyltransferase inhibition; hit rate 0.21% among 390,000; GCN5L2 HAT assay, ThioGlo1 CoA-SH fluorescence; Potency, µM (series often up to 58.9 µM), inactives show top-dose activity change, negative = inhibition, usual class: inhibitors; further: on the % scale 0 is the no-effect control and ±100 the full control effect
#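 GCN5L2 (20nM final) in 50mM HEPES, 0.1mM EDTA pH 7.5, 0.01% Tween-20 was preincubated 15 min at room temperature with compound, then given ThioGlo1 (50uM), H3(1-25) peptide (75uM) and acetyl-CoA (70uM); CoA-thiol fluorescence (Ex340/Em540) was read at 0 and 20 min.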
# * marks the source's active call; other numbers are inactive results; ? = inconclusive; nt = not tested or not shown; [ ] = remark or other dose. An excerpt weighted towards active compounds, which were near 3.6% of everything screened. Unless noted, the call rests on the fitted dose curve; in most records, active means well fitted curve in the direction sought with a large enough effect; inconclusive means small, poorly fitted or top-dose-only effect, or another doubt; inactive means no such curve, though single readings can be large; an effect the other way counts as inactive or inconclusive. Potency means the concentration at half of the fitted maximal effect.
SMILES,NPSR antag,IMPase Li cell,KDM4E inh,Epigenetic reg,Sfp inh,GCN5L2 inh
O=[N+]([O-])c1cc(/C=N\Nc2nccs2)ccc1O,2.5µM*,25%[38.3 µM],?,0%,14µM*,?
COc1cc(Cl)c(C)cc1NC(=O)CCc1c(C)nc2c3cccnc3nn2c1C,nt,nt,nt,-2%,nt,-1%
COc1cc(C(=O)NC(=S)N(C)Cc2ccccc2)cc(OC)c1OC,-8%,2%,-2%,1%,?,-21%
O=C(O)[C@@H]1CCN(Cc2oc(CO)cc(=O)c2O)C1,nt,-3%,nt,nt,nt,nt
O=[N+]([O-])c1ccc(-c2nc(-c3ccc(F)cc3)c(-c3ccncc3)[nH]2)cc1,7.9µM*,21%,-1%,0%,-29%,?
Oc1ccc(C(c2nnnn2C2CCCCC2)N2CCOCC2)cc1 (stereo unspecified),-19%,2%,-14%,-6%,?,-7%
COC(=O)CC1=COC2OCC3=CC[C@@H]1C32 (stereo partly specified),nt,nt,nt,0%[10.1 µM],34%,nt
Cn1c(C(=O)N2CCN(c3ncccn3)CC2)cc2c(=O)n(C)c3ccccc3c21,-14%[46.1 µM],-1%[38.3 µM],-7%,-6%,40µM*,-6%
CCOC(=O)C1=C(C)NC(=O)NC1c1ccc([N+](=O)[O-])o1 (stereo unspecified),-7%,nt,-2%,0%,7%,2%
Cc1cc(C)c(C#N)c(SCC(=O)N2CCCCC2)n1,-2%[46.1 µM],0%,4%,0%,32µM*,-2%
Cc1cccc(NC(=O)CSc2nc(N)cc(N)n2)c1,-3%[46.1 µM],1%,-3%,0%,15%,1%
CC(=O)CCc1oc2ccc(C)cc2c1-c1ccc(C)o1,-38%,15%,-8%,0%,22µM*,-14%
COC(=O)c1nnc(SC)nc1C(=O)OC,nt,18%,0%,3%,-12%,nt
CC(=O)Nc1cccc(NC(=O)Nc2ccc(C)c(Cl)c2)c1,2%,7%,4%,-3%,7%,14%
CCOc1ccccc1NC(=S)Nn1cnnc1,nt,nt,nt,nt,7.1µM*,?
CSCC[C@H](NC(=O)[C@H](Cc1c[nH]c2ccccc12)NC(=O)CCNC(=O)OC(C)(C)C)C(=O)N[C@@H](CC(=O)O)C(=O)N[C@@H](Cc1ccccc1)C(N)=O,nt,nt,nt,nt,-9%,37%
Cc1nc(-c2ccc(Cl)cc2)oc1COC(C)(C)C(=O)O,nt,nt,nt,nt,23%,-4%
CCCOc1ccc(-c2nc(=S)[nH][nH]2)cc1,-12%[46.1 µM],-14%[38.3 µM],-3%,1%,50µM*,-10%
Nc1ncc(Br)cc1N=Cc1ccccc1,7%,1%,-3%,0%,79µM*,-2%
COc1ccc2[nH]cc(CCNc3cc(-c4ccccc4C(F)(F)F)ncn3)c2c1,nt,14%,-24%,2%,79µM*,-18%
C=CCN1C(=O)/C(=C2/Sc3ccc(OC)cc3N2C)SC1=NCc1ccccc1,-48%,2µM*,-1%,-1%,-1%,-1%
CC(=O)N1CCc2cc(C(=O)CN3CCN(c4ccccn4)CC3)ccc21,19%,nt,9%,-4%,50µM*,2%
Cc1ccc(OC(=O)CN2C(=O)c3ccccc3C2=O)cc1C,nt,nt,nt,nt,5%,8%
COc1cc(/C=C2/C(=O)NN(c3cccc(F)c3)C2=O)ccc1OC(=O)c1ccco1,?,13%,-1%,-1%,56µM*,-3%
COc1ccccc1N1CCN(C(c2cc3cc(C)ccc3[nH]c2=O)c2nnnn2C2CCCC2)CC1 (stereo unspecified),-9%[46.1 µM],28%[38.3 µM],-11%,-1%,?,1%
SMILES,NPSR antag,IMPase Li cell,KDM4E inh,Epigenetic reg,Sfp inh,GCN5L2 inh
COc1ccc(CCn2c(-c3ccco3)nc3nc4ccccc4nc32)cc1,-28%[46.1 µM],17%[38.3 µM],?,-1%,35µM*,?
Cc1ccc2nc(N3CCN(Cc4nnnn4C4CCCC4)CC3)c(C#N)cc2c1,-19%[46.1 µM],20%,?,-1%,11%,-6%
COc1ccc2nc3c(cc2c1)Cc1ccccc1-3,nt,12%,?,2%,-6%,nt
C=CCOC(=O)N[C@H](c1cccc(C(F)(F)F)c1)C(C(C)=O)C(C)=O,nt,16%,-1%,1%,0%,nt
Cc1ccccc1NC(=S)Nn1cnnc1,nt,nt,nt,nt,22µM*,-8%
CCCCN1C(=O)C(O)=C(C(C)=O)C1c1ccccc1[N+](=O)[O-] (stereo unspecified),11%,-6%,-16%,3%[10.1 µM],18µM*,-1%
COCCSc1ccccc1C(=O)NCCCn1ccnc1,-8%[46.1 µM],6%[38.3 µM],5%,1%,45µM*,-21%
Cc1ccc(C(=O)CC2(O)C(=O)N(CCc3ccccc3)c3ccc(Br)cc32)o1 (stereo unspecified),-30%[46.1 µM],24%[38.3 µM],-4%,1%,7.9µM*,-9%
CC(C)(C)NC(=O)C(c1ccncc1)N(C(=O)Cn1nnc(-c2ccc(F)cc2)n1)c1ccccc1 (stereo unspecified),10%,2%,-4%,-1%,20µM*,0%
O=C(Nc1cccc(F)c1)N1CCCC2(CCN(S(=O)(=O)c3ccccc3)CC2)C1,nt,14%,nt,nt,14%,-8%
COc1ccc(S(=O)(=O)NCCc2sc(-c3cccc(C)c3)nc2C)cc1,nt,nt,nt,1%,nt,1%
COc1ccc(Br)cc1CNC(=O)c1cnc2sc(N3CCC(C)CC3)nn2c1=O,nt,nt,nt,-2%,nt,-4%
CCOC(=O)c1cc2oc(C)cc2n1CC(=O)OC1CCCCC1,2%[46.1 µM],6%[38.3 µM],-22%,0%,79µM*,-6%
O=C1/C(=C\c2ccco2)SC(=S)N1C1CCS(=O)(=O)C1 (stereo unspecified),21%,nt,28µM*,1%,32µM*,-10%
S=c1[nH]c(-c2ccccc2)cn1/N=C/c1cccc2ccccc12,-32%,2%,?,12%,-11%,-5%
CSc1nc(C)c(C(=O)Nc2ccccc2)c(-c2ccco2)c1C#N,-20%,nt,-15%,0%,7%,-16%
Cc1ccc(CNC(=O)CCCOc2cc(=O)n(C)c3ccccc23)o1,-8%[46.1 µM],6%,-9%,-1%,22µM*,0%
CCN(CC)S(=O)(=O)c1cccc(C(=O)N/N=C/c2ccc(O)c(O)c2O)c1,-8%,25%,7.9µM*,-1%,-106%,-24%
CCOc1ccc(-n2c(SCc3ccccc3)nc3c([nH]c4ccccc43)c2=O)cc1,nt,nt,nt,0%,nt,3%
C=CCOC(=O)C1(C(NC(=O)OC)c2ccccc2)C(=O)Cc2ccccc21 (stereo unspecified),nt,17%,4%,-1%,-9%,nt
CCN(CCO)c1nc(SC)nc2c1sc1nc(-c3ccco3)c3c(c12)CCC3,-28%[46.1 µM],-7%[38.3 µM],3.5µM*,?,?,?
